# Measurements taken from article PMC13494018.
# B1: design_605_6ebdab39-eaab-4492-afcb-164e20c3b25e_1837_dldesign_0_cycle1_af2pred (protein)
# chain: MDKEKIKKKLYKELSEAAKKGAMAVFDVVDKAYDEGTAELAKEAAEEVAKETTPEEAKAMRAGARYLEAATA
# B2: design_605_6ebdab39-eaab-4492-afcb-164e20c3b25e_2299_dldesign_0_cycle1_af2pred (protein)
# chain: ELEELKKKHEAYEEYLKAIAYYEQSKLSKSLAEEAKQKAAEHINKANKLLGKEELSLEEAVKEAEKLDENASEIVKKLVETKKKIEEL
# B3: design_605_6ebdab39-eaab-4492-afcb-164e20c3b25e_1459_dldesign_0_cycle1_af2pred (protein)
# chain: AAEEARKKKLEEFAKKAKEAAKKFSPEYAKKAKEAAKLYEQGKTATPAEAAALAQKARQLLAEAEYEDKK
# B4: design_605_6ebdab39-eaab-4492-afcb-164e20c3b25e_2478_dldesign_0_cycle1_af2pred (protein)
# chain: SAAAEAARKAEAKKAADEYYAKGEEYYQKALDDPKNAKKYLQKAYSYYLLAAQAYEIAGDKEKAKEAEEKADKAAEA
# B5: design_605_6ebdab39-eaab-4492-afcb-164e20c3b25e_1884_dldesign_0_cycle1_af2pred (protein)
# chain: NKKKEEAAKLAKESLAKAKEIADYAVANKDTINKAEATALATEAASYAAEALGYAAFAGKEEYEKMKKEFKEIREKMKAVLDAI
# B6: design_605_6ebdab39-eaab-4492-afcb-164e20c3b25e_1733_dldesign_0_cycle1_af2pred (protein)
# chain: AAEKGKNLAESVKLFSEQALENGKKLGAEALKEAAKRIKKRGDKAVTTIAKDPSAAPYAKEAEAITKDYIKKAEEAAKKAK
# B7: design_605_6ebdab39-eaab-4492-afcb-164e20c3b25e_2341_dldesign_0_cycle1_af2pred (protein)
# chain: LTDEELKEIAKKVAEEAGEKALKLLREGKSIMEAADAADELVKTVEFLPQEYFLYAAKLAAEKVAEAGREVIEERKREEA
# B8: design_605_6ebdab39-eaab-4492-afcb-164e20c3b25e_1042_dldesign_0_cycle1_af2pred (protein)
# chain: ELEKLAKKAEDAAAVLKNSKARAHALSAALQLEAGNKELAKKSATAAAAVLDANPDITPEEEKARDALKEIADWLA
# B9: design_605_6ebdab39-eaab-4492-afcb-164e20c3b25e_778_dldesign_0_cycle1_af2pred (protein)
# chain: EVKELIKKAKELIEKAEKLTKSGEKLEEGEKAAEEAKKVVEEAKKVAKDSTPEEKFAVAEALAELRNVEREIKKAKEEK
# B10: design_605_6ebdab39-eaab-4492-afcb-164e20c3b25e_799_dldesign_0_cycle1_af2pred (protein)
# chain: GEKEKLKKEAEELEKKAKELEKKAEEKFKKNIKKGSKALSYVEQAKNAAKVAKKYAEEGKVEEAKKALEKAKEYLKKAKEYVEE
# B11: design_605_6ebdab39-eaab-4492-afcb-164e20c3b25e_1516_dldesign_0_cycle1_af2pred (protein)
# chain: EKEKEAKEIIEKARKALKEARKKLKAKGATPEQAKKMQEARELAAEADYLAKKDPKKGKEIAEKAIELAKKAAE
# B12: design_605_6ebdab39-eaab-4492-afcb-164e20c3b25e_2390_dldesign_0_cycle1_af2pred (protein)
# chain: AAEKLKEKVEKIKKEAEEKAKKAKTKEEAAKIYREGAEKIRKLATEALKKDPSVEPAVKYGSKVAAELREKAAELDVLANRE
# B13: design_605_6ebdab39-eaab-4492-afcb-164e20c3b25e_1749_dldesign_0_cycle1_af2pred (protein)
# chain: MTPEELRKAEVEALIKKASEAMGEARFYANYAKLTGDKEAAKKAAEAAKKAIEYLTAAAALSTDPAVKARAKAAAERAKKLAKEALE
# B14: design_605_6ebdab39-eaab-4492-afcb-164e20c3b25e_2465_dldesign_0_cycle1_af2pred (protein)
# chain: AKKLQEAADEANKAFALLAKAAKAHPEIKEEALAAKKAALTMLEGKNAKEAAKAAKEKLKAAAQKAPEVAAEMAAAMKAVDKMLEL
# B15: design_605_6ebdab39-eaab-4492-afcb-164e20c3b25e_1493_dldesign_0_cycle1_af2pred (protein)
# chain: TIEKNVALAEKLAERAKEVAKKAAADPNKKEAAKLAKKAAELAKEAAALAKEGKIAEGAKKMHEARELLAEAEHLLRK
# B16: design_605_6ebdab39-eaab-4492-afcb-164e20c3b25e_1234_dldesign_0_cycle1_af2pred (protein)
# chain: SGVKETAIEVAEDAKKAAEEAEKLAKEKPEFAKELKKVAEKAKKAAKKALEGAKKSEEEARKATAEAATALALAENVIDTVKLA
# B17: design_605_6ebdab39-eaab-4492-afcb-164e20c3b25e_1027_dldesign_0_cycle1_af2pred (protein)
# chain: ALEEAKKKIEEAEKRASKRLDEVAAKVSPEEAKKLEEAKKELKEKTEKAKKLSPEEAIKLAAEAAAKAYEAAAEARAKE
# B18: design_605_6ebdab39-eaab-4492-afcb-164e20c3b25e_2187_dldesign_0_cycle1_af2pred (protein)
# chain: SAAKEEAKKEAEKLKEKVKKLKKELEENKDNKEKAKKIAKEAREVIREARELGKKYASFKEVHKELSEAAAEAAEVRAEADLYAS
# B19: design_605_6ebdab39-eaab-4492-afcb-164e20c3b25e_1481_dldesign_0_cycle1_af2pred (protein)
# chain: SEVEEAIKKIKDTAAKATAAAIAAAAVDPTLGANVAADGQAKLTELAWEYSKKYPEHKEEIEKTRKEERKAMRDAVGAAIAAVA
# B20: design_605_6ebdab39-eaab-4492-afcb-164e20c3b25e_2348_dldesign_0_cycle1_af2pred (protein)
# chain: DPALEEAKKHAEELAAKLSPDLAKEFKEFADFVLANAEKVITANKDNPEKRKEAGEQAKKVISSAAEAAIKLDK
# B21: design_605_6ebdab39-eaab-4492-afcb-164e20c3b25e_768_dldesign_0_cycle1_af2pred (protein)
# chain: DIAKLAEKAAKALKKAAEEGLEALAKAAALVQEARAEAKFKGLKEVAELLEKALKLAREAGKTEDEEERKALAEKAAKYAEEAAKKAK
# B22: design_605_6ebdab39-eaab-4492-afcb-164e20c3b25e_1415_dldesign_0_cycle1_af2pred (protein)
# chain: AAKLEAKMKAMDMAVEAGEADAEDEEKGKEKLEELKKMVEEIAKEIGEEAGESAWRIAMDVYEHTVKMKK
# B23: design_605_6ebdab39-eaab-4492-afcb-164e20c3b25e_1941_dldesign_0_cycle1_af2pred (protein)
# chain: AAAEEKAAEEEMKKLGEKNVEKVKKAAKKGAEEAEKAVKEAFKDFEKAAKTPASINVGQKAREEMLGIAAEARIKE
# B24: design_605_6ebdab39-eaab-4492-afcb-164e20c3b25e_1473_dldesign_0_cycle1_af2pred (protein)
# chain: AKEILDAQMKILDAANEAEKVDPELGKEIREKYKKVAEEGKKLSPEEALKALKAMAEEAEKKAKEAKKEAEKKKLE
# B25: design_605_6ebdab39-eaab-4492-afcb-164e20c3b25e_858_dldesign_0_cycle1_af2pred (protein)
# chain: ALEEFKKLLQKLIDLTAAVPEAAKAREELENGTPREALKAAIKAAKAKAAADPSVAPELEKLVHELSQAAAEAELELKK
# B26: design_605_6ebdab39-eaab-4492-afcb-164e20c3b25e_2239_dldesign_0_cycle1_af2pred (protein)
# chain: GEKEKYAEEIKKIAKELKALGTPEGEKGAKVAERLSKQAKKTKKAEHAKGYLDIAKDIEKQAKALIAAKQ
# B27: design_605_6ebdab39-eaab-4492-afcb-164e20c3b25e_2228_dldesign_0_cycle1_af2pred (protein)
# chain: SALAERARALRAAARAEAAADPENAAAIARAGARELRALYRENRDRITPEERATISAAAADLYELAAEAEAE
# B28: design_605_6ebdab39-eaab-4492-afcb-164e20c3b25e_904_dldesign_0_cycle1_af2pred (protein)
# chain: AEAEKKAKEGKEKMEAGKKKLAEAKKTGSAELAKEAAKLFKEAGKLFAAVPEQQANAAEAAKLAHEAYELAAEARAK
# B29: design_605_6ebdab39-eaab-4492-afcb-164e20c3b25e_1133_dldesign_0_cycle1_af2pred (protein)
# chain: NAAEIAAAKAALAEARAAFEAAGAALVAADPSYAPQVAKALARIDKLEADGKANPALAAEYYQLATDIAEDQAANAKKLLAAIT
# B30: design_605_6ebdab39-eaab-4492-afcb-164e20c3b25e_1965_dldesign_0_cycle1_af2pred (protein)
# chain: VAKSYAEAAKDYTAATEAFTTAATLGADAGVATAKAKLDPGLASIVSTTIKANDAAARAAGAKRWAKRAEKYKAAAEKAAA
# B31: design_605_6ebdab39-eaab-4492-afcb-164e20c3b25e_883_dldesign_0_cycle1_af2pred (protein)
# chain: DAEIQAILEQAKKALKAAKESLEKGKKYEEEGKKNLAEAYYEHAIHNAEQAIKLAEQNIAAGGKPEEAQKIKDEAKKVKEEAKG
# B32: design_605_6ebdab39-eaab-4492-afcb-164e20c3b25e_2126_dldesign_0_cycle1_af2pred (protein)
# chain: DELEKYKKEAKEAAKEAIKEAKELGKLIGDEKWAKANQEKIKKIEEKAQKSKDAEVAKKYAEELKKAKEKLKKIKKRAKEALE
# B33: design_605_6ebdab39-eaab-4492-afcb-164e20c3b25e_1926_dldesign_0_cycle1_af2pred (protein)
# chain: SPAEERRAKATAYAARVAKEDPEFALELIREAAKADPETATEVVKAMTEAATKAAAEVDPEKAKELKEKGEAILKEVEKA
# B34: design_605_6ebdab39-eaab-4492-afcb-164e20c3b25e_1054_dldesign_0_cycle1_af2pred (protein)
# chain: DVTEKAKKAAEEALKADAETAAKLLSEAAKLAVEAGDSEGMHIIRQAISEMDFAGKKEGAAKARAAAAAAVRARQAALAA
# B35: design_605_6ebdab39-eaab-4492-afcb-164e20c3b25e_2016_dldesign_0_cycle1_af2pred (protein)
# chain: KAEEEAKKAVEFLLALGKEHPAGAEYAEKAAKAIENGEDIGTAMAYAWAAGQAVGDAALADKAMDKVAEAHMARK
# B36: design_605_6ebdab39-eaab-4492-afcb-164e20c3b25e_1026_dldesign_0_cycle1_af2pred (protein)
# chain: AEKEETEEKAKEVLKKAEEAAEKILKKDPKKAQEVYRIIFLGESKRLAGDYEEALKLYEEALKKAEELNKEL
# B37: design_605_6ebdab39-eaab-4492-afcb-164e20c3b25e_2056_dldesign_0_cycle1_af2pred (protein)
# chain: MKEELLKISEESHQAAAEAQFLAAKNPSVKPLAEEAKKHAKKSIEAAKEGDLEKAKEHYKKVLELKEKAKKE
# B38: design_605_6ebdab39-eaab-4492-afcb-164e20c3b25e_1408_dldesign_0_cycle1_af2pred (protein)
# chain: AEEEEKIKKKAKEIVDTIVKAAKEGLEKARKTAAELAKKYGMKTEDAALVRSLAVKTAKEGGKYYEDAVEAAVEGIKE
# Target: VTCN1, Q7Z7D3
# Sequence (Q7Z7D3 whole entry): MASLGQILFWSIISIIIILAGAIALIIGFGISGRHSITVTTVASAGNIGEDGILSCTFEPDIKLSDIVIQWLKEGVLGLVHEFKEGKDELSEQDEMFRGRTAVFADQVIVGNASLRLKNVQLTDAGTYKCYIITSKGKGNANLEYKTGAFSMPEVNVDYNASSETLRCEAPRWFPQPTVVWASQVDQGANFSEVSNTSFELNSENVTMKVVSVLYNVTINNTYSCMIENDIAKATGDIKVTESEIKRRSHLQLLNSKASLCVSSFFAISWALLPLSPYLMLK
row,Binder,binding in a display sort
1,B1,not found (inactive)
2,B2,not found (inactive)
3,B3,not found (inactive)
4,B4,not found (inactive)
5,B5,not found (inactive)
6,B6,not found (inactive)
7,B7,not found (inactive)
8,B8,not found (inactive)
9,B9,not found (inactive)
10,B10,not found (inactive)
11,B11,not found (inactive)
12,B12,not found (inactive)
13,B13,not found (inactive)
14,B14,not found (inactive)
15,B15,not found (inactive)
16,B16,not found (inactive)
17,B17,not found (inactive)
18,B18,not found (inactive)
19,B19,not found (inactive)

row,Binder,binding in a display sort
1,B20,not found (inactive)
2,B21,not found (inactive)
3,B22,not found (inactive)
4,B23,not found (inactive)
5,B24,not found (inactive)
6,B25,not found (inactive)
7,B26,not found (inactive)
8,B27,not found (inactive)
9,B28,not found (inactive)
10,B29,not found (inactive)
11,B30,not found (inactive)
12,B31,not found (inactive)
13,B32,not found (inactive)
14,B33,not found (inactive)
15,B34,not found (inactive)
16,B35,not found (inactive)
17,B36,not found (inactive)
18,B37,not found (inactive)
19,B38,not found (inactive)
